{"source": "PubChem BioAssay (Tox21)", "note": "Inconclusive results are not listed. Calls of active or inactive are those of the source. Calls follow the shape of the dose curve; as a rule, active = well fitted activation curve with a large enough effect in the repeat runs; inconclusive = weak or mixed curves; inactive = flat fitted curve, though single readings scatter. % is scaled to controls: 0 for no effect and ±100 for the full control effect."}
{"experiment": "A CellTox Green Cytotoxicity Assay to monitor cytotoxicity in HEK293 cells - 24 hour (AID 1224875); also: nearly all actives have a fitted effect of over 45% in size", "details": "CellTox Green fluorescence, active compounds read high; series mostly up to 76.8 µM; activity change: at the top concentration", "from_the_text": "National Center for Advancing Translational Sciences [NCATS]\nNIH Chemical Genomics Center [NCGC]\nU.S. Environmental Protection Agency [EPA]\nNational Institutes of Environmental Health Sciences [NIEHS]\nNational Toxicology Program [NTP]\nCell-based models are critical for drug discovery. Determining the natural cytotoxic effects resulting from test compounds is an essential research activity. A CellTox Green Cytotoxicity Assay to monitor cytotoxicity in real time of continues cell culture during 40 hours of the compound treatment was used to screen Tox21 10K library compounds in Hek293 cells. CellTox Green Cytotoxicity Assay is a nonlytic, homogeneous, biofluorescent method to measure cytotoxicity in cell culture after experimental manipulation. The assay system uses a proprietary asymmetric cyanine dye that is excluded from viable cells but preferentially stains the dead cell's DNA. […] Viable cells produce no appreciable increases in fluorescence. Therefore, the fluorescence signal produced by the binding interaction with dead cell DNA is proportional to cytotoxicity.\nThe mixture of Hek293 cell suspension and reagents were dispensed at 600cells/6 ul/well in 1536-well tissue culture treated black solid bottom plates using a Multidrop dispenser. After the assay plates were incubated at a 37 C/5% CO2 incubator for 5 hours, 23 nL of compounds dissolved in DMSO, positive and negative controls was transferred to the assay plate by a pintool work station. The plates were incubated at 37 C for 40 hours. The fluorescence intensity were measured at 0h, 8h, 16h, 24h, 32h and 40h time points using ViewLux plate reader during compound treatment."}
{"molecule": "c1ccc2sc(SN3CCOCC3)nc2c1", "activity change": "-2.24% [at 35.3 µM] (inactive)"}
{"molecule": "O=C(c1ccccc1O)c1ccccc1O", "activity change": "24.9% (inactive)"}
{"molecule": "Nc1c2c(nc3c1CCC3)CCCC2", "activity change": "5.23% [at 35.3 µM] (inactive)"}
{"molecule": "CCOCC(C)O", "note": "(stereo not given)", "activity change": "4.01% (inactive)"}
{"molecule": "CCOC(=O)COC(=O)c1ccccc1C(=O)OCC", "activity change": "-16.5% (inactive)"}
{"molecule": "O=C(O)CCSCCC(=O)O", "activity change": "-6.59% (inactive)"}
{"molecule": "CCCC[N+](C)(CCCC)CCCC", "activity change": "-2.61% (inactive)"}
{"molecule": "FB(F)F", "activity change": "0.544% (inactive)"}
{"molecule": "O=S(=O)(O)c1cccc2ccccc12", "activity change": "6.84% (inactive)"}
{"molecule": "CCN[C@H]1C[C@H](C)S(=O)(=O)c2sc(S(N)(=O)=O)cc21", "activity change": "0.901% [at 35.3 µM] (inactive)"}
{"molecule": "COC(=O)C1=C(C)NC(C)=C(C(=O)OC(C)C)C1c1cccc2nonc12", "note": "(stereo not given)", "activity change": "-5.11% [at 35.3 µM] (inactive)"}
{"molecule": "CC(C)NNC(=O)c1ccncc1", "activity change": "-20.4% [at 35.3 µM] (inactive)"}
{"molecule": "CNCCO", "activity change": "0.0787% (inactive)"}
{"molecule": "CC[N+](CC)(CC)CCOc1cccc(OCC[N+](CC)(CC)CC)c1OCC[N+](CC)(CC)CC", "activity change": "-1.87% [at 35.3 µM] (inactive)"}
{"molecule": "CC(=O)NC(=O)c1ccccc1O", "activity change": "-2.81% [at 35.3 µM] (inactive)"}
{"molecule": "O=S(=O)(O)c1cccc(S(=O)(=O)O)c1", "activity change": "-6.75% (inactive)"}
{"molecule": "CNCC(O)c1ccc(O)c(O)c1", "note": "(stereo not given)", "activity change": "-33.9% [at 35.3 µM] (inactive)"}
{"molecule": "CC(C)C[C@@H](N)C(=O)O", "activity change": "-2.57% [at 15.8 µM] (inactive)"}
{"molecule": "C[N+]12CCC(CC1)C(OC(=O)C(O)(c1ccccc1)c1ccccc1)C2", "note": "(stereo not given)", "activity change": "4.63% [at 35.3 µM] (inactive)"}
{"molecule": "Cc1ccc(C(=O)Nc2ccc(S(=O)(=O)O)c3cc(S(=O)(=O)O)cc(S(=O)(=O)O)c23)cc1NC(=O)c1cccc(NC(=O)Nc2cccc(C(=O)Nc3cc(C(=O)Nc4ccc(S(=O)(=O)O)c5cc(S(=O)(=O)O)cc(S(=O)(=O)O)c45)ccc3C)c2)c1", "activity change": "9.83% [at 35.3 µM] (inactive)"}
{"molecule": "CCN(C=O)CC", "activity change": "-3.05% (inactive)"}
{"molecule": "CN(C)C(=O)Oc1cccc([N+](C)(C)C)c1", "activity change": "-14.9% [at 35.3 µM] (inactive)"}
{"molecule": "NC(=O)N1c2ccccc2CC(=O)c2ccccc21", "activity change": "-15.2% [at 35.3 µM] (inactive)"}
{"molecule": "CC1OC1C1CCC2(C)OC2C1", "note": "(stereo not given)", "activity change": "0.277% (inactive)"}
{"molecule": "CC(=O)c1ccc2ccccc2c1", "activity change": "-0.62% (inactive)"}
{"molecule": "C[C@H]1[C@H](NC(=O)/C(=N/OC(C)(C)C(=O)O)c2csc(N)n2)C(=O)N1S(=O)(=O)O", "note": "(stereo in doubt)", "activity change": "-1.39% [at 35.3 µM] (inactive)"}
{"molecule": "COC(=O)Nc1ccc(Cl)c(Cl)c1", "activity change": "-16.9% (inactive)"}
{"molecule": "CC1(C)[C@@H]2CC[C@@]1(C)[C@H](O)C2", "activity change": "-15.7% (inactive)"}
{"molecule": "COCCOCC(OC)OC", "activity change": "-13.2% [at 35.3 µM] (inactive)"}
{"molecule": "C[N+]1(C)[C@@H]2CC(OC(=O)[C@H](CO)c3ccccc3)C[C@H]1[C@@H]1O[C@@H]12", "note": "(stereo not given in full)", "activity change": "1.77% [at 35.3 µM] (inactive)"}
{"molecule": "CC1CCC(CO)CC1", "note": "(stereo not given)", "activity change": "2.96% (inactive)"}
{"molecule": "CC(C(=O)O)c1cccc(Oc2ccccc2)c1", "note": "(stereo not given)", "activity change": "-17.2% [at 35.3 µM] (inactive)"}
{"molecule": "O=S(=O)(O)c1cc(O)c(O)c(S(=O)(=O)O)c1", "activity change": "-15.6% (inactive)"}
{"molecule": "CC(CO)(CO)[N+](=O)[O-]", "activity change": "1.84% (inactive)"}
{"molecule": "CCOC(=O)OC(C)OC1=C(C(=O)Nc2ccccn2)N(C)S(=O)(=O)c2ccccc21", "note": "(stereo not given)", "activity change": "-1.66% [at 35.3 µM] (inactive)"}
{"molecule": "CC[N+](C)(CC)CCOC(=O)C1c2ccccc2Oc2ccccc21", "activity change": "9.71% [at 35.3 µM] (inactive)"}
{"molecule": "NC(=O)NC1N=C([O][Al])NC1=O", "note": "(stereo not given)", "activity change": "3.21% [at 35.3 µM] (inactive)"}
{"molecule": "Cc1ccc(-c2ncc(Cl)cc2-c2ccc(S(C)(=O)=O)cc2)cn1", "activity change": "18.3% [at 35.3 µM] (inactive)"}
{"molecule": "NC(=O)Cc1cccc2ccccc12", "activity change": "-0.475% (inactive)"}
{"molecule": "C=CC(=O)OCCCl", "activity change": "0.421% (inactive)"}
